Measured values from PubChem BioAssay AID624418 (National Center for Advancing Translational Sciences (NCATS), 2012).
The whole screen tested about 410,000 compounds, of which about 530 (0.13%) were called active. Inconclusive results (about 5%) are left out. This excerpt belongs to a sample that is enriched for actives. A number with no mark means an inactive call. Calls follow the shape of the dose curve; as a rule, active = well fitted inhibition curve with a large enough effect; inconclusive = small, poorly fitted or top-dose-only effect, or another doubt; inactive = no such curve, though single readings can be large or run the other way.

Assay: qHTS of GLP-1 Receptor Inverse Agonists: Cytotox Screen;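 also: loss of luciferase light is scored as toxicity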
Conditions: HEK293 cAMP-luciferase reporter cells, luminescence, 24 h; series mostly up to 38.3 µM; activity change, negative = inhibition: at the top concentration
Text: The overall goal of this project was to develop a novel assay for discovering small molecule ligands for class B1 G protein-coupled receptors (GPCRs). Very few agonists (or inverse agonists) with generally weak activity for this entire group of physiologically important receptors are known to date. To establish proof-of-principle that this critical bottleneck can be overcome with a suitable screening approach, our studies focused on the class B1 receptor for glucagon-like peptide-1 (GLP-1R), a potential therapeutic target for diabetes and neurodegenerative disease.
The assay was developed using a cell-based functional readout. Toward this goal, stably transfected HEK293 cell clones were established that co-express (i) a cAMP-responsive luciferase reporter gene, and (ii) constitutively active GLP-1R that upon ligand interaction inhibit (inverse agonists) the luciferase activity. In addition, two control cell lines were developed: (i) one that express only the cAMP-responsive reporter gene to enable initial exclusion of GLP-1R independent effects of candidate probes; and (ii) one with the reported gene cloned with another constitutively active orphan receptor GPR119 to enable exclusion of GLP-1R independent inhibitor effects of candidate inverse agonists.
To that end, this assay was optimized for 1536-well format and screened against the MLSMR. Then the same collection was run in this cytotoxicity assay where inhibition was the undesired outcome.
NIH Molecular Libraries Probe Production Network [MLPCN]
NIH Chemical Genomics Center [NCGC]
PI Name: Martin Beinborn, Tufts Medical Center
Six ul of cell suspension (200 cells/uL in DMEM + 10% Nu serum + 1% pen-strep) is dispensed in a white solid 1536-well plate. The plates are incubated for 12 hours at 37 deg C at 5% CO2 followed by addition of 23 nL compounds. After 24 hr incubation at 37 deg C and 5% CO2, 3 uL of luciferase assay detection reagent is added. A luminescence read is obtained on the PerkinElmer Viewlux after 12 min incubation at room temperature.
% is scaled to controls: 0 for no effect and ±100 for the full control effect; potency is read from the fitted curve at half-maximal effect.

Row | SMILES | activity change, negative = inhibition | Potency
1 | CN(C)C(=S)N=c1ssc(=S)n1Cc1ccco1 | – | 0.316 µM (active)
2 | Cc1ccc2c(c1)-c1c(cnn1CC(=O)Nc1ccccc1C#N)CO2 | -10.5% | –
3 | CC(=O)Nc1ccc(NC(=O)CSc2nnc3c4cc(Br)ccc4n(C)c3n2)cc1 | 6.5% | –
4 | COc1ccc(-c2nn3c(-c4ccc(OC)cc4)nnc3c3ccccc23)cc1 | -20.7% | –
5 | CC(C)N(Cc1ccccc1)C(=S)Nc1ccc(OC(F)F)cc1 | -0.269% | –
6 | CCOc1ccccc1NC(=O)C1CCCN(S(=O)(=O)c2cn(C)cn2)C1 (configuration not stated) | -5.32% | –
7 | Fc1ccc(-c2nc(Nc3cccc(Cl)c3)nc3c2COc2ccccc2-3)cc1 | 26.4% | –
8 | COC(=O)c1ccc(NC(=O)c2cccc3c2C(=O)N(C2CCCCC2)C3)cc1 | -5.32% | –
9 | CC(C)CN1CCC1(C)C(=O)Nc1ccc(OC(F)F)cc1 (configuration not stated) | -4.92% | –
10 | CC(=O)OC1=C(C(C)=O)N(Cc2ccccc2)S(=O)(=O)c2ccccc21 | -4.82% | –
11 | CCOc1cc(C2c3c(-c4ccc(Br)cc4)n[nH]c3C(=O)N2c2ccc(Cl)cc2)ccc1O (configuration not stated) | -25.1% | –
12 | COc1ccc(-c2nn(-c3ccccc3)cc2/C=N/Nc2ccccn2)cc1OC | – | 5.01 µM (active)
13 | Cn1c(C(=O)Nc2cccc(C(F)(F)F)c2)cc2c(=O)n3ccccc3nc21 | 86.5% | –
14 | CCC(Sc1nc2n[nH]c(C)c2c(=N)n1-c1ccccc1Cl)C(=O)N(CC)CC (configuration not stated) | -2.5% | –
15 | CC1=NN(C(=O)CCc2ccccc2O)C(O)(C(F)(F)F)C1 (configuration not stated) | -13.2% | –
16 | CCc1ccccc1NC(=O)CSc1nnc(-c2ccccc2)c(-c2ccccc2)n1 | 2.66% | –
17 | CN(Cc1ccccc1)C(=O)c1cn(C)c2ccc(S(=O)(=O)N3CCCCC3)cc2c1=O | 0% | –
18 | Cc1cccc(NC(=O)C2CCN(S(=O)(=O)c3c(C)noc3/C=C/c3ccco3)CC2)c1 | 14% | –
19 | Cc1oc(C)c2c(=O)cc(-c3ccc4c(c3)OCO4)cc(OC(=O)c3ccc(Cl)cc3)c12 | -2.3% | –
20 | CCN1CCN(c2ncnc3c2cnn3-c2ccc(C)c(C)c2)CC1 | 2.92% | –
21 | CSc1ccccc1-c1nnc(NC(=O)c2ccc3c(c2)OCCO3)o1 | 2.88% | –
22 | Cc1ccc(C)c(N2CCN(C(=O)Cc3c(C(=O)O)c(C)cn3C)CC2)c1 | -8.4% | –
23 | O=C(NCC12CC3CC(CC(C3)C1)C2)c1cc2nc(-c3ccccc3)cc(C(F)(F)F)n2n1 | -16.7% | –
24 | COc1ccc(OC)c(NC(=O)C2CCCN(S(=O)(=O)c3ccc4c(c3)CCCC(=O)N4)C2)c1 (configuration not stated) | -1.5% | –
25 | O=C(Nc1ccc(Oc2ccccc2)cc1)C1CCN(S(=O)(=O)c2ccc(Cl)cc2)CC1 | -15.9% | –
26 | CC1=NN(C(=O)Cc2ccc(C)cc2)C(O)(c2cccnc2)C1 (configuration not stated) | -21.4% | –
27 | O=C(Nc1cc(C(F)(F)F)ccc1Cl)c1nc2ccccc2nc1N1CCCCC1 | -4.7% | –
